High-throughput results: PubChem, The Scripps Research Institute Molecular Screening Center
Only some compounds are listed: those with a hit (about 2.2% of all), similar ones and a draw of the others.
HGIII-sPLA2 inh: Blocks human group III sPLA2 activity. Q9NZ20. QFRET BODIPY PC-A2 liposome hydrolysis, fluorescence. inhibition, % at 12.2 µM. actives 0.56% (n = 370,000). AID 743126;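 active means inhibition above mean plus 3 SD of compounds lying within the high and low control bounds, cut at about 19% in these data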
HTR5A ag: HTR5A agonism, opioid heterodimer counter-screen. P47898. HTR5A agonist assay, luminescence, cell-based. activation, % at 9.3 µM. actives 0.61% (n = 340,000); in the data active means activation mostly above about 9.5%, no sharp cut-off; inactive means mostly below about 7.6%
HTR5A inv ctr: inverse agonist of human HTR5A in OPRM1-OPRD1 counter-screen; P47898; inhibition, % at 9.3 µM; HTR5A cell line, luminescence, inverse agonism; AID 504634; actives 0.083% (n = 340,000); in the data active means inhibition mostly above about 23%, no sharp cut-off; inactive means mostly below about 18%
MOR-DOR inv ag: inverse agonist of human OPRM1-OPRD1 heterodimerization; cell-based MOR-DOR heterodimer luminescence, inverse agonism; P35372+P41143; inhibition, % at 9.3 µM; AID 504357; actives 0.21% (n = 340,000); in the data active means inhibition above about 22%, passing the limit was not always enough
m5-HT2A agonist: mouse HTR2A agonism via beta-arrestin recruitment; activation, % at 7.6 µM; actives 0.66% (n = 360,000); P35363; CHO-K1 mHTR2A beta-arrestin complementation, luminescence; percent of 30 µM serotonin response;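 active means activation above a run cutoff, the mean activation of all tested compounds plus 3 SD, cut at about 14% in these data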
Target sequence (P35363 whole entry, looked up): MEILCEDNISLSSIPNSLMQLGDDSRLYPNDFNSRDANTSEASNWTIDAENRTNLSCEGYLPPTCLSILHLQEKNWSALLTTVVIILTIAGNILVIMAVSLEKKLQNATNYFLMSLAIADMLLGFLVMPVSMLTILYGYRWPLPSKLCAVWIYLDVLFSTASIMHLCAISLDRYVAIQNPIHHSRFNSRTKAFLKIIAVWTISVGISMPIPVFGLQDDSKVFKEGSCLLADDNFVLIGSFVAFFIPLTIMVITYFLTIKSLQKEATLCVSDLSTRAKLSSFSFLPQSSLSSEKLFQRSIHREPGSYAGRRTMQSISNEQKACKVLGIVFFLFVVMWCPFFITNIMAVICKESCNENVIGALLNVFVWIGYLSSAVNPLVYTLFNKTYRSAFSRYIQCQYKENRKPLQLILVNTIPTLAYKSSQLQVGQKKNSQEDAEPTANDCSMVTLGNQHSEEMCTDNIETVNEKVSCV
MOR-DOR ag: agonists of human mu-delta opioid receptor heterodimerization; P35372+P41143; cells, OPRM1-OPRD1 heterodimerization, luminescence; activation, % at 9.3 µM; actives 0.3% (n = 340,000); in the data active means activation above about 18%
hGIII sPLA2 conf: human GIII-sPLA2 inhibition, confirmation; shares compounds with HGIII-sPLA2 inh; recombinant hGIII-sPLA2, BODIPY PC-A2 QFRET fluorescence; inhibition, % at 12.2 µM; actives 34% (n = 2,000);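 active means mean inhibition across triplicates above the hit cutoff set in the earlier primary screen, cut at about 19% in these data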
BODIPY interf: optically interferes with 535nm fluorescence in sPLA2 counter-screen; shares compounds with HGIII-sPLA2 inh; BODIPY FL product fluorescence interference, QFRET; inhibition, % at 12.2 µM; actives 8.5% (n = 2,000); AID 743282;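 active means average inhibition above the solvent-only control mean plus 3 SD, cut at about 6% in these data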
535nm interf DR: counter-screen for HGIII-sPLA2 inhibitors: 535nm fluorescence interference, dose response; shares compounds with HGIII-sPLA2 inh; BODIPY FL product fluorescence interference, cell-free; IC50, µM; 240 tested, under 10 active;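 active means IC50 at or below 10 µM; inactive means IC50 above 10 µM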
Each line names hits and unclear results; the compound was inactive in the other large screens (follow-up assays come after a bar, where shown).

CC(C)c1nc2c(c(=O)c3ccccc3n2C)c(=O)n1-c1ccc(F)cc1	HGIII-sPLA2 inh 23.8 | hGIII sPLA2 conf inactive | BODIPY interf inactive
Cc1cc(C)c2sc(NNC(=O)C3COc4ccccc4O3)nc2c1 (stereo not given)	HGIII-sPLA2 inh 28 | hGIII sPLA2 conf 31 | BODIPY interf inactive | 535nm interf DR inactive
COCCCNC(=S)NNC(=S)NCCCOC	HGIII-sPLA2 inh 21.6 (no result: HTR5A ag, HTR5A inv ctr, MOR-DOR inv ag, MOR-DOR ag) | hGIII sPLA2 conf inactive | BODIPY interf inactive
O=C(CNS(=O)(=O)c1ccccc1)OCc1cccc([N+](=O)[O-])c1	none
O=C(Nc1ccccc1)OCCN1C(=O)CCC12CCC(c1ccc(Cl)cc1)CC2 (stereo not given)	none (no result: HTR5A ag, HTR5A inv ctr, MOR-DOR inv ag, m5-HT2A agonist, MOR-DOR ag)
N#CCC[C@H]1CC[C@]2(CCCN(C(=O)c3ccccc3)C2)O1	HGIII-sPLA2 inh 19.4 (no result: HTR5A ag, HTR5A inv ctr, MOR-DOR inv ag, m5-HT2A agonist, MOR-DOR ag) | hGIII sPLA2 conf inactive | BODIPY interf inactive
COc1ccc(OC)c2sc(NNC(=O)C3COc4ccccc4O3)nc12 (stereo not given)	HGIII-sPLA2 inh 21 | hGIII sPLA2 conf inactive | BODIPY interf inactive
COc1ccc(/C(C)=N/NC(=O)c2cccc(S(=O)(=O)N3CCCC3)c2)c(O)c1	HGIII-sPLA2 inh 34.8 | hGIII sPLA2 conf 24.4 | BODIPY interf inactive
O=S(=O)(NNc1ncc(C(F)(F)F)cc1Cl)c1ccc(F)cc1F	HGIII-sPLA2 inh 27.2 | hGIII sPLA2 conf 29.8 | BODIPY interf 29.1
CCn1c(C)nc2cc(C(=O)N/N=C/c3ccccc3C)ccc21	none
Cc1ccc(OCCNC(=O)[C@@H](Cc2ccccc2)NC(=O)[C@H]2O[C@@H](n3ccc(=O)[nH]c3=O)[C@H](O)[C@@H]2O)cc1C	none (no result: HTR5A ag, HTR5A inv ctr, MOR-DOR inv ag, m5-HT2A agonist, MOR-DOR ag)
C[C@H]1[C@@H](NC(=O)Cc2ccsc2)CC[C@@]23CCCN2C(=O)CCC[C@@H]13	none (no result: HTR5A ag, HTR5A inv ctr, MOR-DOR inv ag, m5-HT2A agonist, MOR-DOR ag)
CCCC[C@H]1C2CC(OC(=O)Nc3cc(C)cc(C)c3)C(C2)[C@H]2CCCCN21 (stereo not given in full)	none (no result: HTR5A ag, HTR5A inv ctr, MOR-DOR inv ag, m5-HT2A agonist, MOR-DOR ag)
C[C@H](O)[C@@H]1CN2CCc3ccc(N4CCOCC4)cc3[C@@H]2C[C@@H]1N(C)C(=O)c1cccc(Cl)c1	none (no result: HTR5A ag, HTR5A inv ctr, MOR-DOR inv ag, m5-HT2A agonist, MOR-DOR ag)
CCOC(=S)SCC(=O)Nc1nc(C)c(C)s1	HGIII-sPLA2 inh 19.4 | hGIII sPLA2 conf inactive | BODIPY interf inactive
CCC(C)N(Cc1ccc(OC)cc1OC)S(=O)(=O)c1cc(Br)ccc1Br (stereo not given)	none (no result: HTR5A ag, HTR5A inv ctr, MOR-DOR inv ag, m5-HT2A agonist, MOR-DOR ag)
S=C(NCc1ccco1)NCC(c1ccco1)N1CCCCC1 (stereo not given)	HGIII-sPLA2 inh 22.8 | hGIII sPLA2 conf 26.8 | BODIPY interf inactive
CNC(=S)NNC(=O)c1sc2cc(C(F)(F)F)cnc2c1-c1cccnc1	none
COC(=O)[C@]12C[C@H](CC(=O)NCc3ccc(OC)c(OC)c3)C(=O)N(Cc3ccccc3)C1=C[C@H](C(C)(C)C)O[C@@H]2C	none (no result: HTR5A ag, HTR5A inv ctr, MOR-DOR inv ag, m5-HT2A agonist, MOR-DOR ag)
CC(=O)NC(Cc1ccc2c(c1)OCO2)C(=O)N1CCCC1 (stereo not given)	none (no result: HTR5A ag, HTR5A inv ctr, MOR-DOR inv ag, m5-HT2A agonist, MOR-DOR ag)
CC1(C(=O)NC(=S)NNC(=O)c2ccncc2)CCCCC1	HGIII-sPLA2 inh 26.4, HTR5A inv ctr 32.0, MOR-DOR inv ag 35.9 | hGIII sPLA2 conf 20.1 | BODIPY interf inactive
O=C(NCCc1ccncc1)Nc1ccc(F)cc1	HGIII-sPLA2 inh 20 | hGIII sPLA2 conf inactive | BODIPY interf inactive
Cc1cccc(CN[C@@H]2CC[C@@]34CCCN3C(=O)CCC[C@H]4C2)c1	none (no result: HTR5A ag, HTR5A inv ctr, MOR-DOR inv ag, m5-HT2A agonist, MOR-DOR ag)
COc1ccc(N=Nc2nc(-c3ccccc3)c(-c3ccccc3)[nH]2)cc1	HGIII-sPLA2 inh 27.7 | hGIII sPLA2 conf 30.1 | BODIPY interf inactive | 535nm interf DR inactive
COc1ccc(C(NC(C)=O)c2nccc3cc(OC)c(OC)cc23)cc1OC (stereo not given)	HGIII-sPLA2 inh 20 | hGIII sPLA2 conf inactive | BODIPY interf inactive
O=[N+]([O-])c1ccc(O)c(/C=N/NC(=S)Nc2ccc(Cl)cc2Cl)c1	HGIII-sPLA2 inh 39.7 | hGIII sPLA2 conf 30.6 | BODIPY interf 19.8
O=C(OCC(=O)C12CC3CC(CC(C3)C1)C2)c1ccccc1O	HGIII-sPLA2 inh 19 | hGIII sPLA2 conf inactive | BODIPY interf inactive
CCOC(=O)c1[nH]c(=S)n(-c2ccccc2)c1C(=O)OCC	HGIII-sPLA2 inh 24.7 (no result: HTR5A ag, HTR5A inv ctr, MOR-DOR inv ag, MOR-DOR ag) | hGIII sPLA2 conf inactive | BODIPY interf inactive
Cn1c(NC(=S)Nc2ccccc2)nc2ccccc21	HGIII-sPLA2 inh 38.6 | hGIII sPLA2 conf 34.9 | BODIPY interf 6.3
